Binding signal data for one sequence are collected here from PMC7862700, “An all-to-all approach to the identification of sequence-specific readers for epigenetic DNA modifications on cytosine”.

Common to all, as to assay: DAPPL (digital affinity profiling via proximity ligation, sequencing); 10 mM Tris-HCl pH 7.5, 50 mM NaCl, 1 mM DTT, 4% glycerol, room temperature, 30 min; GST-TFs on glutathione beads, 16-mer random dsDNA library, 0.1% formaldehyde crosslink after washing; high values mean tight binding
One assay addresses T1, FEV (Homo sapiens, UniProt Q99581 1-238).
T1 sequence: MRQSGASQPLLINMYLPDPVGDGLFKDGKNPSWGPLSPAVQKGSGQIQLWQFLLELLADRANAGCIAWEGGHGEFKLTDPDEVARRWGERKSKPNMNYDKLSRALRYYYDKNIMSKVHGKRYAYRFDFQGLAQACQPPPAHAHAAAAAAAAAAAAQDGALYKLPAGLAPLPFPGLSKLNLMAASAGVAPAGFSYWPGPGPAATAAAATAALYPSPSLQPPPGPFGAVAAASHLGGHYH
Particulars: protein: recombinant; tags: N-terminal GST; dsDNA, one strand shown. The essentials: (§1)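 After expression in yeast as GST fusions, human transcription factors were bound to glutathione beads, DNA-barcoded and mixed with a tag-only sample. The pools were incubated with 200 nmole of a 16-mer random double-stranded DNA library in Tris/NaCl/DTT/glycerol buffer (30 min, room temperature), washed and crosslinked with 0.1% formaldehyde. Proximity ligation with BsaI/T4 ligase ran for 1 h at 37 °C, before PCR amplification and sequencing on an Illumina NextSeq500. Binding signal is a hexamer's read frequency for a factor divided by its frequency for the tag-only sample.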

For another assay, the target named is ETV5 (Homo sapiens, UniProt P41161 1-510). The following applies: protein: recombinant; tags: N-terminal GST; dsDNA, one strand shown. The procedure, abridged:
as §1

A further assay concerns the target HSF1 (Homo sapiens, UniProt Q00613 1-529). The following applies: protein: recombinant; tags: N-terminal GST; chain copies: 3; dsDNA, one strand shown. The procedure, abridged: as §1
The next assay has as its target T2, SPIC (Homo sapiens, UniProt Q8N5J4 1-248).
T2 sequence: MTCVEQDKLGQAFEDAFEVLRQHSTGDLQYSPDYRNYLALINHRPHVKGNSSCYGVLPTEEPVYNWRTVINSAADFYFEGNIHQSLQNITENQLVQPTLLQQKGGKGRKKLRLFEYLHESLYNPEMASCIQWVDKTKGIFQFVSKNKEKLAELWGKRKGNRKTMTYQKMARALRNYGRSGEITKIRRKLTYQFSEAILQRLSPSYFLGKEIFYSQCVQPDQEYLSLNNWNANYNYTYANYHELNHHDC
Particulars: protein: recombinant; tags: N-terminal GST; dsDNA, one strand shown. The essentials:
as §1

The target in a further assay is ELF4 (Homo sapiens, UniProt Q99607 1-663). Particulars: protein: recombinant; tags: N-terminal GST; dsDNA, one strand shown. The procedure, abridged:
as §1

A further assay has as its target T3, ELK4 (Homo sapiens, UniProt P28324-2 1-405).
T3 sequence: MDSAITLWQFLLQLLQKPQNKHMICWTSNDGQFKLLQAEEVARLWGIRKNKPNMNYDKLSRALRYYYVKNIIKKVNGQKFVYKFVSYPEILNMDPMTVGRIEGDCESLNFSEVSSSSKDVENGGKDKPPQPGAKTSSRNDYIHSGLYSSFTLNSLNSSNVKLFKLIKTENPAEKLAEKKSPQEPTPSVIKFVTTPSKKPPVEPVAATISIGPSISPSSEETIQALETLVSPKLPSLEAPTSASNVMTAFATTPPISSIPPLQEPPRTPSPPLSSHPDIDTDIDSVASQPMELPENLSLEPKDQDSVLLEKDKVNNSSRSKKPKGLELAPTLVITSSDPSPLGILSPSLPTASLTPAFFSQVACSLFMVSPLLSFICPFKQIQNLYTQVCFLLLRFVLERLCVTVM
Particulars: protein: recombinant; tags: N-terminal GST; dsDNA, one strand shown. The procedure, abridged:
as §1

A further assay has as its target T4, ETV2 (Homo sapiens, UniProt O00321 1-342).
T4 sequence: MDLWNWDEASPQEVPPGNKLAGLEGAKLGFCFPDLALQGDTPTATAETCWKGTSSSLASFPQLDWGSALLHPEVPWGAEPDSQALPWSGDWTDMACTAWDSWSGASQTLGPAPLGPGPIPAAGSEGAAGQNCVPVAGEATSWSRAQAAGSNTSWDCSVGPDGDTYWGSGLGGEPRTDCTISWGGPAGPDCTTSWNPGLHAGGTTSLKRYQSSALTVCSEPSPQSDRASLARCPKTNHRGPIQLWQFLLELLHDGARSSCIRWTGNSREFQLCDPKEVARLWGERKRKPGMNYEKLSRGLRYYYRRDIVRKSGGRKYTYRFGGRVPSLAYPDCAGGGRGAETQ
The following applies: protein: recombinant; tags: N-terminal GST; dsDNA, one strand shown. The procedure, abridged: as §1

Another assay concerns the target T5, ELF3 (Homo sapiens, UniProt P78545 1-371).
T5 sequence: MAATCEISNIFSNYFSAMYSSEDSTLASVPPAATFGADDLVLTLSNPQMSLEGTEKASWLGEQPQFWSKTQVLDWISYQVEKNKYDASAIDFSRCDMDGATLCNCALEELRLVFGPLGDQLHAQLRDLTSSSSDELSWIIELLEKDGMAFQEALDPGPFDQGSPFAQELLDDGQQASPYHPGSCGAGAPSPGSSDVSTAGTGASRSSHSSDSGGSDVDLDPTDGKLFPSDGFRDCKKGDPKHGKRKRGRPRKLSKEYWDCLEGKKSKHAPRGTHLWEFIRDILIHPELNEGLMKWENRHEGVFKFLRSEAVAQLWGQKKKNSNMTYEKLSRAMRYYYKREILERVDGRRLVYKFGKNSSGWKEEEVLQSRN
Particulars: protein: recombinant; tags: N-terminal GST; dsDNA, one strand shown. The procedure, abridged: as §1

The target of the next assay is CRX (Homo sapiens, UniProt O43186 1-299). The following applies: protein: recombinant; tags: N-terminal GST; dsDNA, one strand shown. The essentials:
as §1

For a further assay, the target named is ETV1 (Homo sapiens, UniProt P50549 1-477). The following applies: protein: recombinant; tags: N-terminal GST; dsDNA, one strand shown. The essentials:
as §1

The target in the next assay is T6, ERF (Homo sapiens, UniProt P50548 1-548).
T6 sequence: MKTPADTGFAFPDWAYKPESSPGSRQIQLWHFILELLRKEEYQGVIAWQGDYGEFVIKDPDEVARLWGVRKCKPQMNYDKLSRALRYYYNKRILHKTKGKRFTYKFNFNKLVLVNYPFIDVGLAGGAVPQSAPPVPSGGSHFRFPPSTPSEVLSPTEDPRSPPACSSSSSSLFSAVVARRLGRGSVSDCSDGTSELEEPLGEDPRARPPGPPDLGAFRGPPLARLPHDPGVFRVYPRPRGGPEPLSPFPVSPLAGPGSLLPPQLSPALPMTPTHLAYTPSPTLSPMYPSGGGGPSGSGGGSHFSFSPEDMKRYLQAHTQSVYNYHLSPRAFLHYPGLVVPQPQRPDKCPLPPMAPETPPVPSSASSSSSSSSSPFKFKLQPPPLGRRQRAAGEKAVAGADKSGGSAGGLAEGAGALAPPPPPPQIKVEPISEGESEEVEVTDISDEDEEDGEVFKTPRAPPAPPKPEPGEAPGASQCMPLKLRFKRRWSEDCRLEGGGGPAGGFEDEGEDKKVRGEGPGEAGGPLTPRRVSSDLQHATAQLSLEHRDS
Particulars: protein: recombinant; tags: N-terminal GST; dsDNA, one strand shown. The essentials:
as §1

The next assay has as its target T7, ETV3L (Homo sapiens, UniProt Q6ZN32 1-361).
T7 sequence: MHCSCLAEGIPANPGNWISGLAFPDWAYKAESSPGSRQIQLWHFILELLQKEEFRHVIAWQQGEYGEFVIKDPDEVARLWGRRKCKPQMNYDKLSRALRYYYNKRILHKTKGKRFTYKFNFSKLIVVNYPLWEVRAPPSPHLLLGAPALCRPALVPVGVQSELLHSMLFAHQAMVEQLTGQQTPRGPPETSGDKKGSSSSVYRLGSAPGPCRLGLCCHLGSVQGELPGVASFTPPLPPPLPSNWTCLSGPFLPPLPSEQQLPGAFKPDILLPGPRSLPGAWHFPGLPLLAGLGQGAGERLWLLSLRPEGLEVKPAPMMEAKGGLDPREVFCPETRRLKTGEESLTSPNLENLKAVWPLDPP
Particulars: protein: recombinant; tags: N-terminal GST; dsDNA, one strand shown. The procedure, abridged:
as §1

The target of another assay is T8, ETS2 (Homo sapiens, UniProt P15036 1-469).
T8 sequence: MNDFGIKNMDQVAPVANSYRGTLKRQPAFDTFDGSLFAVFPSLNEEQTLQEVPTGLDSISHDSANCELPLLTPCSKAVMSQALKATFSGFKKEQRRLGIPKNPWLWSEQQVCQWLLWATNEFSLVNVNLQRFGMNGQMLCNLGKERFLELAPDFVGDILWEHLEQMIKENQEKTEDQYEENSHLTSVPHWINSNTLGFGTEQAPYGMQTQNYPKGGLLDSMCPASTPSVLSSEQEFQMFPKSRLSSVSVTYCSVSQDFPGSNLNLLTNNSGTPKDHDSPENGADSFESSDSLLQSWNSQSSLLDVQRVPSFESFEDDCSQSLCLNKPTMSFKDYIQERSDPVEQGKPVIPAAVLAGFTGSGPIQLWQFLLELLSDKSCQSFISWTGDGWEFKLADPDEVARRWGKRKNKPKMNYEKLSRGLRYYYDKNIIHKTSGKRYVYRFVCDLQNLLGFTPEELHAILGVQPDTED
The following applies: protein: recombinant; tags: N-terminal GST; dsDNA, one strand shown. The essentials: as §1

The next assay has as its target T9, SPDEF (Homo sapiens, UniProt O95238 1-335).
T9 sequence: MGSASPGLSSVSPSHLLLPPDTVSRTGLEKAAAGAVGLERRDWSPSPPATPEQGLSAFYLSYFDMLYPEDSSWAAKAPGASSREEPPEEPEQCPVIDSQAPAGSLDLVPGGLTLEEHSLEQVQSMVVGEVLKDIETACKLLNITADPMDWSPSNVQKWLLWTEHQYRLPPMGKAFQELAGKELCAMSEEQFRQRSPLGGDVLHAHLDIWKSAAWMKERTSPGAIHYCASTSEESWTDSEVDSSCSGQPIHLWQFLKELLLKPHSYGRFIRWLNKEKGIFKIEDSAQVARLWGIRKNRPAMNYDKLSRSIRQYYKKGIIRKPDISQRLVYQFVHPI
The following applies: protein: recombinant; tags: N-terminal GST; dsDNA, one strand shown. The essentials:
as §1

The target in the next assay is T10, ETV7 (Homo sapiens, UniProt Q9Y603 1-341).
T10 sequence: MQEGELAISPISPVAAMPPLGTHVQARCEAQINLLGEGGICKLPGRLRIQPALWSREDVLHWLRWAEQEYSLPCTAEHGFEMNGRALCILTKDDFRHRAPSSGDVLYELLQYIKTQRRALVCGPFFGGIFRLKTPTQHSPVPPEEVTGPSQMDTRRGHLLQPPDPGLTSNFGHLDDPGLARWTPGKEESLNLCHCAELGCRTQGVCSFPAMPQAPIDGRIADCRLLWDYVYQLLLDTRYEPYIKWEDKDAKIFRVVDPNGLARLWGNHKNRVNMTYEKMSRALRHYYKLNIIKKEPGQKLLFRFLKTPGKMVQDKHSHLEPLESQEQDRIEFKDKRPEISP
Particulars: protein: recombinant; tags: N-terminal GST; dsDNA, one strand shown. The essentials:
as §1

The target in the next assay is T11, ELF5 (Homo sapiens, UniProt Q9UKW6-2 1-255).
T11 sequence: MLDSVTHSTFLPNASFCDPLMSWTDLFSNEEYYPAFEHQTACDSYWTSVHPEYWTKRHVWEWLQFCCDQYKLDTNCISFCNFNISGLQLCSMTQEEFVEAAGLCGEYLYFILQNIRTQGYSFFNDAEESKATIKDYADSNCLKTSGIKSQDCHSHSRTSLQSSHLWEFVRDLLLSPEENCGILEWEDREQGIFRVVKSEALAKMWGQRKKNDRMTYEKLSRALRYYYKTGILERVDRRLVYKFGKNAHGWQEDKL
The following applies: protein: recombinant; tags: N-terminal GST; dsDNA, one strand shown. The procedure, abridged: as §1

In the next assay the target is T12, ETV3 (Homo sapiens, UniProt P41162-2 1-143).
T12 sequence: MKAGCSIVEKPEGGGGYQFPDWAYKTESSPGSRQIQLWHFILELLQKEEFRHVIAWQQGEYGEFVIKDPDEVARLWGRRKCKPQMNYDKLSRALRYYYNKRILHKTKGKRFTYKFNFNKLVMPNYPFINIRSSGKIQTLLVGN
The following applies: protein: recombinant; tags: N-terminal GST; dsDNA, one strand shown. The essentials:
as §1

In another assay the target is ETV6 (Homo sapiens, UniProt P41212 1-452). The following applies: protein: recombinant; tags: N-terminal GST; dsDNA, one strand shown. The essentials: as §1
Chain of ETV6 (P41212 whole entry): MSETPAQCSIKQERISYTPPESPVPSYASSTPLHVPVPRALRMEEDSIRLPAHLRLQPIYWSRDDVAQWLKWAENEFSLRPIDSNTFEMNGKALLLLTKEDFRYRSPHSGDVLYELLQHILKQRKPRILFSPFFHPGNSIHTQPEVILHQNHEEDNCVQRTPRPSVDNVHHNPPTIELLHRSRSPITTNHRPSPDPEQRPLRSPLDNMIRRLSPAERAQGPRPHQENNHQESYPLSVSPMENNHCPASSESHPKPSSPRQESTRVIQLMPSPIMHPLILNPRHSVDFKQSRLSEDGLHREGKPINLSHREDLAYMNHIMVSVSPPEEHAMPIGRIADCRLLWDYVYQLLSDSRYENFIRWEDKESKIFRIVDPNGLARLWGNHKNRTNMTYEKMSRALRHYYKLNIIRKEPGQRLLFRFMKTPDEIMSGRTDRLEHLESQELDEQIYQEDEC

Chain of ETV1 (P50549 whole entry): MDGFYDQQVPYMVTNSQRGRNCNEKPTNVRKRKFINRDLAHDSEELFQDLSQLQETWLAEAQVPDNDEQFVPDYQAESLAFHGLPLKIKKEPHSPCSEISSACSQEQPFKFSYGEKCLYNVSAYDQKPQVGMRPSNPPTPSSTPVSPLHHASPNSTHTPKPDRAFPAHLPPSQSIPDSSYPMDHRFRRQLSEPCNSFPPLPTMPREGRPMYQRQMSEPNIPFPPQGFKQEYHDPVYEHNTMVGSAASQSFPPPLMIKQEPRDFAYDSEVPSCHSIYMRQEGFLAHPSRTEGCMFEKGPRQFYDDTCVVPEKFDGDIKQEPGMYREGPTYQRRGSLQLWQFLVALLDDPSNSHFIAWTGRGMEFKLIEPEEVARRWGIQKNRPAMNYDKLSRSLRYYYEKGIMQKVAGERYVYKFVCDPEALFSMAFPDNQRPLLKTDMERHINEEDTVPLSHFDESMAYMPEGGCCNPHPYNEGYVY
Chain of ELF4 (Q99607 whole entry): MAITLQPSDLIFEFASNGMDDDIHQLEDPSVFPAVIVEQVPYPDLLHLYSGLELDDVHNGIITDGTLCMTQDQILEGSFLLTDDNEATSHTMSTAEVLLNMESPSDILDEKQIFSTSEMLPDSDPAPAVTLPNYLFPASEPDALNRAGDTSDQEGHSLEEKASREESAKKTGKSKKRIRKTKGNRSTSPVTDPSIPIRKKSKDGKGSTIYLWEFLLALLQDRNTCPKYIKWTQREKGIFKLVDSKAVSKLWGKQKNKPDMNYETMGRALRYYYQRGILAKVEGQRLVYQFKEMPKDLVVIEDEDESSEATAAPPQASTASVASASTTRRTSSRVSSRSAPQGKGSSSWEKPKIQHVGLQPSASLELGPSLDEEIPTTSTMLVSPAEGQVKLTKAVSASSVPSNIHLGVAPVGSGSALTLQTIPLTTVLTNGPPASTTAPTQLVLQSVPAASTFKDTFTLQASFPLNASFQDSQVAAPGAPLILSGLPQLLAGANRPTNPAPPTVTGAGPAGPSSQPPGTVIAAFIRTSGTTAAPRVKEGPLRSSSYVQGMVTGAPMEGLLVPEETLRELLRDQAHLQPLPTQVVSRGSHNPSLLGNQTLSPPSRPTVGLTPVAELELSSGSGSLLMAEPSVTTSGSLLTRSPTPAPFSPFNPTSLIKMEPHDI
Chain of CRX (O43186 whole entry): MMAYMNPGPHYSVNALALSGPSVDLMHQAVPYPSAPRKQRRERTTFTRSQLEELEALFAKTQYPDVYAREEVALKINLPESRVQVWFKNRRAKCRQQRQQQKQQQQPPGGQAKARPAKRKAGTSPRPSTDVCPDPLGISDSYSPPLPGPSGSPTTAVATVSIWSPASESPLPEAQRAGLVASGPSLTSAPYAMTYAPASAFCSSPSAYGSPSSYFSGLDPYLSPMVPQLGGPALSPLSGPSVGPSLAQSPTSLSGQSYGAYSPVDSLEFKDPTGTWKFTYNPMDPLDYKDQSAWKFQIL
Chain of ETV5 (P41161 whole entry): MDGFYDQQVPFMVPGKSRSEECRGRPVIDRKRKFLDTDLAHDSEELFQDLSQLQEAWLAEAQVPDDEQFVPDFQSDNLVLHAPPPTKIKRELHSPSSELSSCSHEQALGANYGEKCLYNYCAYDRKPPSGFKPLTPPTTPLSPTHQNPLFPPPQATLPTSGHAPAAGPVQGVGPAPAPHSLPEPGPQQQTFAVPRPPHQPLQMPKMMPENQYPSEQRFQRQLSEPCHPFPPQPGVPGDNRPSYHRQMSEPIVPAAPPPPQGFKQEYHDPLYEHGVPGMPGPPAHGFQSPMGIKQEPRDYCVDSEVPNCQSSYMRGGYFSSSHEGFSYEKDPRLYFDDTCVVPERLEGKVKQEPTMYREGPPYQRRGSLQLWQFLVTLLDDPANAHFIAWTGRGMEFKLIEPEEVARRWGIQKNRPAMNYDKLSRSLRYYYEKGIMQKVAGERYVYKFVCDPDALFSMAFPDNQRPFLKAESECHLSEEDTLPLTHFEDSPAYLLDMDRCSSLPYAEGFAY
Chain of HSF1 (Q00613 whole entry): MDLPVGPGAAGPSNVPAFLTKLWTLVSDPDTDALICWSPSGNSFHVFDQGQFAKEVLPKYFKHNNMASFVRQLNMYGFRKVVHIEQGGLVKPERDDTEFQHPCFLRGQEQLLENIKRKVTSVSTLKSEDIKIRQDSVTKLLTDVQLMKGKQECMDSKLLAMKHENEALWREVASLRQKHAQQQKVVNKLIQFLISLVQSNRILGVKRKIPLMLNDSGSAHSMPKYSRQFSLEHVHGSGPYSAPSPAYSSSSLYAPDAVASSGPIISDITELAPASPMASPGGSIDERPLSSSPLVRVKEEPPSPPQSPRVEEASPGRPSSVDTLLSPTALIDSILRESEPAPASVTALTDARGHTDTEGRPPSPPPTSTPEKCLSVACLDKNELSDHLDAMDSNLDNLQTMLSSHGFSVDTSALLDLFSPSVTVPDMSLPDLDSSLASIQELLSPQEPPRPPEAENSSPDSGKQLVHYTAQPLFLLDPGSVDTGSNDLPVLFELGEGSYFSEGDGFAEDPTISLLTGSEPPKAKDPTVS

Regarding ATGCAT, the binding signal is 1.18 fold enrichment (6-mer frequency, TF over GST control) with FEV; 1.19 fold enrichment (6-mer frequency, TF over GST control) with ETV5; 1 fold enrichment (6-mer frequency, TF over GST control) with HSF1; 1.31 fold enrichment (6-mer frequency, TF over GST control) in the assay with SPIC; 1.28 fold enrichment (6-mer frequency, TF over GST control) with ELF4; 1.11 fold enrichment (6-mer frequency, TF over GST control) with ELK4. Moreover, the binding signal was 1.27 fold enrichment (6-mer frequency, TF over GST control) with ETV2; 1.07 fold enrichment (6-mer frequency, TF over GST control) with ELF3; 1.05 fold enrichment (6-mer frequency, TF over GST control) in the assay with CRX; 1.15 fold enrichment (6-mer frequency, TF over GST control) with ETV1; 1.21 fold enrichment (6-mer frequency, TF over GST control) in the assay with ERF; 1.26 fold enrichment (6-mer frequency, TF over GST control) with ETV3L. Moreover, the binding signal with ETS2 was 1.21 fold enrichment (6-mer frequency, TF over GST control); with SPDEF, 1.32 fold enrichment (6-mer frequency, TF over GST control); with ETV7, 1.21 fold enrichment (6-mer frequency, TF over GST control); with ELF5, 1.15 fold enrichment (6-mer frequency, TF over GST control); with ETV3, 1.26 fold enrichment (6-mer frequency, TF over GST control); with ETV6, 1.2 fold enrichment (6-mer frequency, TF over GST control).
